# Source: PubChem (University of Kansas High Throughput Screening Laboratory)
# Rows were chosen to be rich in hits. Some 3.5% of all compounds tested hit in one or more screens of this group.
# mHTT CaM bind – disrupts binding of mutant huntingtin to calmodulin; P42858; inhibition, % at 15 µM; AlphaScreen His-mHTT/GST-CaM binding, luminescence; hit rate 3.6% among 190,000;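 also: 0% = both proteins with DMSO and 100% = one protein alone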
# Target sequence (P42858 whole entry, looked up, stated change not applied): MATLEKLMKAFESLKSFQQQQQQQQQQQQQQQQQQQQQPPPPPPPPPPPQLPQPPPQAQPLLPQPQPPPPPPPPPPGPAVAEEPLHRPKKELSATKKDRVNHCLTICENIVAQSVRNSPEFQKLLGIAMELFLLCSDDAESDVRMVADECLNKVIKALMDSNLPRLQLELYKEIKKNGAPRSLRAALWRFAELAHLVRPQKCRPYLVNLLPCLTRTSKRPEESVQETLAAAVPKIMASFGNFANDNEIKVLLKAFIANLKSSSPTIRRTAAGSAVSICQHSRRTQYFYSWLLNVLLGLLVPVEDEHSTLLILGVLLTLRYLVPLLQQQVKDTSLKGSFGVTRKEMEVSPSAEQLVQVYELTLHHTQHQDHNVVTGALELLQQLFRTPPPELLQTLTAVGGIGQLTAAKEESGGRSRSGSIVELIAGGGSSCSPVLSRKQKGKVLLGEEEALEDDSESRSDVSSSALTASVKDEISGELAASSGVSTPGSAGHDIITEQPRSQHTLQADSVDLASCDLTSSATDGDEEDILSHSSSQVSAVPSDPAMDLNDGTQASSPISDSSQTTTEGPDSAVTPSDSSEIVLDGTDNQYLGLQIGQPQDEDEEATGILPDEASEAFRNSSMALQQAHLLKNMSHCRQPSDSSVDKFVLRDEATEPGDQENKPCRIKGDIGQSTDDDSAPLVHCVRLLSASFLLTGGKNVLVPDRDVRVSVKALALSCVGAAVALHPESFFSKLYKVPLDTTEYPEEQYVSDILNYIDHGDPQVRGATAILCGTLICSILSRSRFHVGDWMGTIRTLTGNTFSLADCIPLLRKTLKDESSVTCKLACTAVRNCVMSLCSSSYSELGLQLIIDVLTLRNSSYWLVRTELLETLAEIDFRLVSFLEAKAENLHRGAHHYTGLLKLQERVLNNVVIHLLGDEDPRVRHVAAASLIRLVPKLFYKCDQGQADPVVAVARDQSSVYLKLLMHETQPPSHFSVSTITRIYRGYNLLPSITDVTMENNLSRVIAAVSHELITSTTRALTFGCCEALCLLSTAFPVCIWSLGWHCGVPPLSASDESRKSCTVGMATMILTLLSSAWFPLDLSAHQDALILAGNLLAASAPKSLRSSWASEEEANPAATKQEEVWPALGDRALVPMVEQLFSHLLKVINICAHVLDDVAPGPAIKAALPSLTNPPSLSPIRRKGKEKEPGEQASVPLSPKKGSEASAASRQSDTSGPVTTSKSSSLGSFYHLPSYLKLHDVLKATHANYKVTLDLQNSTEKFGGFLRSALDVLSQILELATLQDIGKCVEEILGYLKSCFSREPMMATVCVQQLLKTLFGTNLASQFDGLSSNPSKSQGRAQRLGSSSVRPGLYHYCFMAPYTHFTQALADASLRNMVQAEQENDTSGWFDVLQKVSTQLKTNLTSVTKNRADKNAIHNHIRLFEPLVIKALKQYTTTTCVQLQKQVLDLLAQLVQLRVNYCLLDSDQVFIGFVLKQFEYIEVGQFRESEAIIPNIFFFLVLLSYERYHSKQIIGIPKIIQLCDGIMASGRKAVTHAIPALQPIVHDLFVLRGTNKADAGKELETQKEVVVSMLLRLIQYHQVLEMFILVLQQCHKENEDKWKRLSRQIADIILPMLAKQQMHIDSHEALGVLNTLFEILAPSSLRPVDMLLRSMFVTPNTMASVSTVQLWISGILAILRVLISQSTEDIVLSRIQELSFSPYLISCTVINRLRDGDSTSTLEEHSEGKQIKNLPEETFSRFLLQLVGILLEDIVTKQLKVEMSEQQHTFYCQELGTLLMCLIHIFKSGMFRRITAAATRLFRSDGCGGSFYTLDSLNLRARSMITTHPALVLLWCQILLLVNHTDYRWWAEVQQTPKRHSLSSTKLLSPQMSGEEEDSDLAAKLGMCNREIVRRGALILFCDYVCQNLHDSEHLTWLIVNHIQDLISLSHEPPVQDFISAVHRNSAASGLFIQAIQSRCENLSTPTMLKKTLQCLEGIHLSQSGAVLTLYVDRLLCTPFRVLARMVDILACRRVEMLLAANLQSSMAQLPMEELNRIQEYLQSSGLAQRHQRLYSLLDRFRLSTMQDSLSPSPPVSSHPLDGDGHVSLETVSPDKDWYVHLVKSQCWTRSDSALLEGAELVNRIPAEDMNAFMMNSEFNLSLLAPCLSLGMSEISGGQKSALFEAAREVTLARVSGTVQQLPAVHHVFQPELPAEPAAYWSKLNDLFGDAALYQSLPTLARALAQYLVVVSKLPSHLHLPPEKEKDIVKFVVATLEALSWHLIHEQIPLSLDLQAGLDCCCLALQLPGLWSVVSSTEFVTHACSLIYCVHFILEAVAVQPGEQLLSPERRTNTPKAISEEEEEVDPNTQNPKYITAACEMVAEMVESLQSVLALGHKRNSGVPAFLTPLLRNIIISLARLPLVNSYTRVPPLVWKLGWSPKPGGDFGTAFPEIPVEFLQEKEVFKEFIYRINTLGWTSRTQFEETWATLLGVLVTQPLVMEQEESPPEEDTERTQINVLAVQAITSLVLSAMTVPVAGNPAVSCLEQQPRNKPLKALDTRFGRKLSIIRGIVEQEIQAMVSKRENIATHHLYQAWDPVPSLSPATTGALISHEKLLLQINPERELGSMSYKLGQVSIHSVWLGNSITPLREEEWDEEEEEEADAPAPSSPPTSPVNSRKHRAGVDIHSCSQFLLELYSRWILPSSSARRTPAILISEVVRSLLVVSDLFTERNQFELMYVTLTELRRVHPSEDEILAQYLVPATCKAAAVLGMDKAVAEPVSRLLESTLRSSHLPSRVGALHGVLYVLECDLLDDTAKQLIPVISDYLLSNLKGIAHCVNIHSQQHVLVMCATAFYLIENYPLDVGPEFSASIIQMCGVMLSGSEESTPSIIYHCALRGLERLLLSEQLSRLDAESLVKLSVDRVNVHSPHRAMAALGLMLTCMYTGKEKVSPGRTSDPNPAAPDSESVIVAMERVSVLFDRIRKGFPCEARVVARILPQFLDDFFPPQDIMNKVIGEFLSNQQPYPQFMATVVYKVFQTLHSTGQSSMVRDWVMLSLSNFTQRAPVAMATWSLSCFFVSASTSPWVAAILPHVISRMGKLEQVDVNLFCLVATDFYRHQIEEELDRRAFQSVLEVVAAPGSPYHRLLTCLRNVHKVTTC
# Pf apPOL block – Pf-apPOL DNA polymerase inhibition. Recombinant Pf-apPOL, molecular beacon fluorescence, 1.5 h. inhibition, % at 10 µM. hit rate 0.25% among 210,000
# Numbers without * were called inactive; · = no result given. Rule as the data show it: active = inhibition above about 50%; inactive = the rest.
SMILES,mHTT CaM bind,Pf apPOL block
Cc1ccc(C2CC(c3ccccc3F)=NN2C(=O)CN2CCOCC2)c(C)c1 (centres undefined),83*,1
COc1ccc2nc(NC(=O)c3cccc([N+](=O)[O-])c3C)sc2c1,2,-3
O=C(CSC1CCCC1)N1CCN(c2ccc(-c3ccccn3)nn2)CC1,100*,-7
COc1ccc(C2=NOC(C(=O)NC3CCCC3)C2)cc1OC (centres undefined),1,-2
COc1ccc(CNc2ccc3c(c2)OCO3)cc1Br,96*,-5
Cc1ccc(S(=O)(=O)N=C2C=CC(=NS(=O)(=O)c3ccc(C)cc3)C=C2)cc1,23,-2
O=C1CC(NCCCN2CCOCC2)C(=O)N1c1ccc(N=Nc2ccccc2)cc1 (centres undefined),41,0
O=C(NCCCn1ccnc1)c1cc(-c2ccc(Cl)s2)nc2ccccc12,50*,3
O=C(CN1C(=O)C(c2ccc(F)cc2)=NC12CCCC2)Nc1ccc(Cl)cc1,11,-7
Cc1ccc(-c2ccc(CN3C(C)C(=O)N(Cc4cn(Cc5ccco5)nn4)CCS3(=O)=O)cc2)c(C)c1 (centres undefined),84*,0
O=C(C1CCCO1)N1CCN(c2ncnc3c2CCC3)CC1 (centres undefined),-12,-5
CC1CN(C2=NC(=O)/C(=C/c3cn[nH]c3-c3ccccc3)S2)CC(C)O1 (centres undefined),3,66*
CC(=O)N1CCN(C(=O)c2c(C(C)C)nn(-c3ccc(C)cc3)c2C(C)C)CC1,11,-1
O=CN1CCn2c3c(c(=O)c4cc(C5CCCCC5)ccc42)CCC31 (centres undefined),82*,10
COc1ccccc1NC(=O)CN1CCC2(CC1)N=C(c1ccc(Cl)cc1)C(=O)N2,-8,0
COc1ccc(-c2[nH]n(-c3nc4ccccc4s3)c(=O)c2C=NCC2CCCO2)cc1 (centres undefined),45,-2
Cc1cccc(-c2nccc(C3CCCN(C(=O)Cc4cccc(F)c4)C3)n2)c1 (centres undefined),46,-4
COc1ccc(C(=O)CC(=O)c2ccccc2)cc1,42,4
Cc1nc(-c2cccnc2)nc2c1CCC(=O)N2CCN(C)C,1,-6
O=c1[nH]cnc2c1nc(Br)n2C1OC(CO)C(O)C1O (centres undefined),-2,0
Cc1ccc(C(=O)O)cc1NC(=O)c1cc2cc(Br)ccc2oc1=O,-9,0
Cc1nc(NC(=O)C2CCCN(c3ccc(-n4cccn4)nn3)C2)sc1C (centres undefined),94*,-8
Cc1ccc(S(=O)(=O)Nc2cccc(C(=O)Nc3nnc(-c4cccs4)o3)c2)cc1,82*,-237
O=C(NCCCN1CCOCC1)c1cc2n(n1)CCCN(Cc1ccc(Cl)cc1)C2=O,1,0
Cc1nc2ccccc2n1C(F)(F)C(F)Cl (centres undefined),-2,-18
SMILES,mHTT CaM bind,Pf apPOL block
COc1cc2c(cc1OC)C(C1=NC(C)(C)Cc3ccccc31)=NC(C)(C)C2,13,-2
COc1cccc(CNC(=O)C2(C)CCCN(C(=O)Nc3ccc(C)c(C)c3)C2)c1 (centres undefined),13,-6
N#CC1=C(N)SC(N)=C(C#N)C1c1ccncc1,2,·
Cc1nc(-c2ccc(F)cc2)sc1C(=O)N1CCC(C(C)C(=O)NC2CCCC2)CC1 (centres undefined),27,0
Cc1ccc(C)c(S(=O)(=O)N=C2C=C(Nc3ccccc3)C(=O)c3ccccc32)c1,89*,-3
COc1ccc(-c2ccc(CN3C(CC(C)C)C(=O)N(Cc4cn(Cc5ccco5)nn4)CCS3(=O)=O)cc2)cc1 (centres undefined),32,-2
Nc1nc(NC(=O)C(Cl)(Cl)Cl)nn1-c1ccccc1,85*,2
CC(=O)N1CCN(c2ccc(Nc3cccc(C)n3)nn2)CC1,-13,-11
O=C(Nc1cc(C(F)(F)F)ccc1Cl)c1cc2ccccc2oc1=O,·,-1
O=C(CSc1ccc(F)cc1)Nc1cc(-c2ccco2)nn1CCO,69*,-3
CSc1cccc2sc(N(CCN(C)C)C(=O)c3ccc(N(C)C)cc3)nc12,42,-3
CN(C)c1ccc(C(=O)Nc2cc(-c3ccccn3)no2)cc1,-5,-14
COc1ccc(S(=O)(=O)N2CCN(c3ccc(N4CCCC4)nn3)CC2)cc1Cl,72*,-3
CCOc1ccc(C(=O)Nc2c3c(nn2-c2ccc(C)cc2)CSC3)cc1OCC,29,-6
O=c1[nH]c2ccc(N=Cc3cc([N+](=O)[O-])c(Cl)cc3Cl)cc2[nH]1,94*,0
Cc1ccc(C(=O)N2CCc3c(nc4cc(-c5ccccc5Cl)[nH]n4c3=O)C2)cn1,25,2
COc1ccc(/C=C2\C=C(c3ccccc3)N(c3ccccc3O)C2=O)cc1,76*,3
Cc1ccc2nc(C(=O)NCCN3CCCCC3)cn2c1,-4,-2
CC1CCCN(S(=O)(=O)c2ccc(Cl)cc2)C1 (centres undefined),-14,-4
N#CC1=C(N)N(c2ccc(Cl)cc2)C2=C(C(=O)CCC2)C1c1cc(Br)cs1 (centres undefined),55*,-10
CCOCCCNC(=O)N1CCCCCC1c1cccc(C)c1 (centres undefined),-1,0
CNC(=O)CC1CCN(c2ccnc(NC)n2)CC1,-2,93*
Cc1ccc(S(=O)(=O)N=C2C=C(Nc3cccc(C(=O)O)c3)C(=O)c3ccccc32)c(C)c1,86*,47
Cc1ccc(S(=O)(=O)NCCC2=CCCCC2)cc1[N+](=O)[O-],10,-2
COc1cccc(C(=O)Nc2ccc(-n3nncc3-c3ccccc3)cc2)c1OC,57*,-7
SMILES,mHTT CaM bind,Pf apPOL block
CCCC(=O)N1CCCC(c2ccnc(Nc3ccc(F)cc3)n2)C1 (centres undefined),2,-4
CCc1ccc(S(=O)(=O)Nc2ccc(Cl)cn2)cc1,-1,10
COc1ccccc1C1Oc2ccccc2C2=C1C(c1ccc(C)cc1)n1ncnc1N2 (centres undefined),15,-1
OCc1nc2ccccc2n1Cc1ccc(Br)cc1,7,-1
NC(=O)c1nn2c(C(F)(F)F)cc(-c3ccc(Cl)cc3)nc2c1Cl,0,1
COc1ccc(-c2csc(Nc3ccccn3)n2)cc1OC,50,-5
COc1ccccc1NC(=O)C1CCN(c2ccncc2)CC1,-8,2
COc1cccc(N2CCN(S(=O)(=O)c3ccc4[nH]c5c(c4c3)CCCC5)CC2)c1,55*,-4
C(=C\c1ccccc1)/C1=Nc2ccccc2NC(c2ccccc2)C1 (centres undefined),81*,-5
O=C(COc1ccc(Cl)cc1)Nc1nnc(SCc2ccccc2)s1,-7,0
Cc1ccc2cc(C=O)c(N3CCCCC3)nc2c1,-9,-4
O=C(CSCc1ccccc1)N1CCN(c2ccc(-c3cccs3)nn2)CC1,8,-21
Cc1cc2[nH]c(C(=O)Nc3c(F)cccc3F)c(CN3CCOCC3)c2s1,54*,26
CCCC1c2ccc(C)n2CCN1C(=O)Nc1ccc(C)c(F)c1 (centres undefined),10,4
COCC(=O)N1CCc2c(c(C(=O)NCc3ccc(F)cc3)nn2C)C1,-2,-9
CC(C)C(=O)Nc1ccc(S(=O)(=O)NCC2CCN(S(=O)(=O)C3CC3)CC2)cc1,1,-8
COc1ccccc1NC(=O)N1CCC2(CC1)NC(=O)c1cc(Cl)ccc1N2C,-6,-7
Cn1nc(C(C)(C)C)cc1C(=O)Nc1ccc(-c2cn3c(n2)SCC3)cc1,·,-3
CC(C)Cc1ccc(-c2csc(Nc3ccc4c(c3)OCO4)n2)cc1,67*,-2
CCC(=O)Nc1nc(C)c(-c2csc(Nc3ccccc3OC)n2)s1,41,28
